This assay has as its system H1299. The experiment in a line: difference in mean normalized H2B-mRuby nuclear fluorescence intensity relative to DMSO control (normalized intensity difference (DMSO = 0)); higher = stronger increase in transgene reporter fluorescence. Conditions: 24 h. On the procedure: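 Cancer cell lines stably expressing H2B-mRuby2 from a lentiviral PGK promoter were treated with each drug for 24 h and imaged on a Leica DMI8 (ex 541-551 / em 565-605 nm). Nuclei were segmented in CellProfiler. The value is the difference in mean per-nucleus normalized H2B-mRuby intensity versus DMSO-treated cells (about 3 repeats x 4 fields). Doxorubicin is itself fluorescent. Dasatinib is in nM.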

As to `Cc1sc2c(c1C)C(c1ccc(Cl)cc1)=N[C@@H](CC(=O)OC(C)(C)C)c1nnc(C)n1-2` (concentration unit: uM), the difference is 0.176 (concentration: 0.1); 0.367 (concentration: 0.5); 0.441 (concentration: 1); 0.532 (concentration: 5); 0.625 (concentration: 10).
For the molecule `CN[C@@H]1C[C@H]2O[C@@](C)([C@@H]1OC)n1c3ccccc3c3c4c(c5c6ccccc6n2c5c31)C(=O)NC4` (concentration unit: nM), the difference (concentration: 5) was -0.113; the difference (concentration: 10) was -0.185; the difference (concentration: 25) was -0.17; the difference (concentration: 100) was found to be 0.0873; the difference (concentration: 500) was determined as 0.138.

Source of the values: the supplement of paper PMC11026393.
